According to PubChem BioAssay AID1578 (Sanford-Burnham Center for Chemical Genomics, 2009):
About 3,000 (1%) of roughly 290,000 compounds were called active. The full list was thinned out, with actives kept by preference. Values without a mark were called inactive. Cut-off read from the data, not from the text of the source: active = inhibition mostly above about 36% (no sharp cut-off); inactive = mostly below about 34%.

Assay: inhibition of NOD1-driven NF-kB reporter – cell-based, luminescence, uHTS, primary screen (AID 1578);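 note: HEK-293T reporter cells stimulated with the NOD1 agonist gamma-tri-DAP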
Conditions: NOD1-driven NF-kB luciferase reporter cells, at 4 µM, hits give high values

| SMILES | inhibition |
| --- | --- |
| Cc1ccc(NNC(=O)CCc2ccccc2)c(C)c1 | -5% |
| Cc1ccc(CN2CCN(CCCn3cccn3)CC2CCO)cc1 (centres undefined) | -31% |
| CN(C)CCNC(=O)/C(=C/c1ccc(-c2ccc(Cl)cc2)o1)NC(=O)c1ccccc1 | -19.3% |
| COc1ccc(NC(=O)Cn2c3ccc(OC)cc3c3nc4n(c(=O)c32)CCS4)cc1 | -15.9% |
| COCCNC(=O)C(c1ccc(OC)cc1)N(Cc1ccco1)C(=O)CCC(=O)Nc1ccccn1 (centres undefined) | 19.2% |
| O=C(Nc1cc(Sc2ccccn2)cc([N+](=O)[O-])c1)c1ccc([N+](=O)[O-])cc1 | 45.6% |
| Cc1ccc(CNS(=O)(=O)c2ccc3c(c2)NC(=O)C(C)S3)cc1 (centres undefined) | 16.1% |
| CCCCN(C(=O)CCC(=O)Nc1cc(C)on1)C(C(=O)NC1CCCC1)c1ccccc1OCC (centres undefined) | -32.8% |
| Cc1nc([N+](=O)[O-])c(Br)n1CC(=O)c1ccc(Br)cc1 | 44.8% |
| O=C(C1CCC(=O)N(C2CCCC2)C1)N1CCN(c2ccccc2Cl)CC1 (centres undefined) | -2.7% |
| CC(=O)N1N=C(c2ccc(Cl)cc2)CC1c1ccc([N+](=O)[O-])cc1 (centres undefined) | -12.3% |
| CC(=O)Nc1ccc(NC(=O)c2ccc(CN3CCc4ccccc4C3)cc2)cc1 | 21.2% |
| COC(=O)c1cn(-c2ccccc2)nc1-c1ccccc1 | -4.9% |
| CCCCS(=O)(=O)/C=C\C1C2C=CC(C2)C1S(=O)(=O)CCCC (centres undefined) | 6.2% |
| CC1CCc2cc(F)ccc2N1C(=O)CSc1nnc2c(n1)[nH]c1ccc(F)cc12 (centres undefined) | 25.7% |
| O=C(CNC(=O)Cn1ccc2ccccc2c1=O)NCCCN1CCN(c2cccc(Cl)c2)CC1 | 9.9% |
| Cc1cc(Cl)ccc1OCC(=O)Nc1ccncc1 | 23.8% |
| Clc1nccnc1-c1ccccc1 | -25.1% |
| OCCCCCNc1ncnc2ccccc12 | 45.8% (active) |
| O=C(NC12CC3CC(CC(C3)C1)C2)N1CCN(c2ccccc2)CC1 | -18% |
| Cc1ccc(-c2nc3ccccc3n3nnnc23)cc1 | -53.8% |
| COc1cccc2[nH]c3c(N4CCN(Cc5ccc6c(c5)OCO6)CC4)ncnc3c12 | 60.8% |
| CNC(=O)NC(=O)Cn1cnc2sc(-c3ccccc3)cc2c1=O | 0.3% |
| O=C(N/N=C/c1ccc(-c2cccc(C(F)(F)F)c2)o1)c1ccccc1O | 86.8% (active) |

| SMILES | inhibition |
| --- | --- |
| O=C(O)c1ccc(N/N=C/c2cccc(F)c2)cc1 | -22.9% |
| CC(=O)Nc1ccc(NC(=O)COC(=O)/C(=C/c2ccccc2)n2nnnc2C)cc1 | -15.3% |
| O=C(Cn1c(=O)oc2cc(S(=O)(=O)N3CCCC3)ccc21)Nc1cccc(C(F)(F)F)c1 | 58% (active) |
| Clc1ccccc1-c1nn2c(-c3ccncc3)nnc2s1 | 64.5% |
| CCCCN=C1NN=C(c2ccc3c(c2)OCCO3)CS1 | 14.8% |
| c1ccc(CNc2ncnc3ccccc23)cc1 | -16.1% |
| O=C(NS(=O)(=O)Nc1ccc(Br)cn1)c1c[nH]c2ccccc12 | 31.1% |
| O=[N+]([O-])c1cccc(Nc2nc(Cl)nc(Cl)n2)c1 | 14.4% |
| O=S(=O)(NCc1ccco1)c1ccc(Cl)nc1 | -15.7% |
| O=C(OCc1ccc(Cl)cc1)c1cccnc1Cl | -33% |
| CCCCN(C(=O)/C=C/c1ccc(OCC(C)C)c(OCC)c1)c1c(N)n(CCC)c(=O)[nH]c1=O | -20.9% |
| CC(=O)Nc1ccc2[nH]c3ccccc3c2c1 | -15.1% |
| O=c1c2ccccc2ncn1-c1ccc2c(c1)OCCO2 | 26.3% |
| CC1CCCCC1NC(=O)CN1C(=O)CSc2cc(S(=O)(=O)N3CCCCCC3)ccc21 (centres undefined) | -19.4% |
| O=C(Nc1ccccc1)Nc1nc(-c2ccccc2)cs1 | -13.8% |
| COc1ccc(-c2ccc3ccccc3n2)cc1 | -47% |
| CCOC(=O)c1nn(-c2ccccc2)c2nnc(Cc3ccccc3)c(=O)n12 | 45.2% |
| O=C1CCN(CCCc2ccccc2)CCN1[C@H](CO)Cc1ccccc1 | -31.4% |
| COc1ccc(C(=O)NCc2nnc(SCC(=O)N3CCOCC3)o2)cc1 | 37.2% (active) |
| O=C(Nc1ccccc1)NN(C(=O)CCl)c1ccccc1 | 73.9% (active) |
| O=C(Nc1ccc(O)cc1)c1cc2ccccc2c(=O)s1 | -2.1% |
| COc1ccc([N+](=O)[O-])cc1N(CC(=O)NCC1CCCO1)S(C)(=O)=O (centres undefined) | -19.1% |
| O=C(O)c1cccc(COc2ccccc2Cl)c1 | 97.2% |
| O=C(CSCCSCC(=O)c1ccco1)c1ccco1 | -26.9% |

| SMILES | inhibition |
| --- | --- |
| C/C(CC(=O)NC(C)(C)C)=N\NC(=O)COc1ccc(C)cc1Br | -14% |
| CN(CCC#N)C(=O)COC(=O)c1ccccc1C(=O)c1ccc(Cl)c([N+](=O)[O-])c1 | 55.1% (active) |
| Clc1ccc(-n2ncc3c(N4CCCCCC4)ncnc32)cc1 | 78.4% (active) |
| CO/N=C/c1ccc(N2CCCC2)c([N+](=O)[O-])c1 | -21.4% |
| CCOC(=O)N1CCC(NC(=S)Nc2ccc3nc(N4CCN(CC)CC4)cc(C)c3c2)CC1 | 48.8% (active) |
| O=S(=O)(c1ccc(Cl)cc1)N1CCC2(CC1)CO2 | -17.5% |
| COc1ccc(C=O)cc1Cn1ccnc1 | -23% |
| CC1CCN(CC2C(=O)O[C@@H]3C[C@@]4(C)CCC[C@H](C)C4=C[C@H]23)CC(C)(C)C1 (some centres undefined) | 15.4% |
| CCCc1nnc(NC(=O)CCC(=O)N2CCN(Cc3cc(F)ccc3OC)CC2)s1 | -10.4% |
| FC(F)(F)Oc1ccc(NC(=S)Nc2ccccc2N2CCOCC2)cc1 | 4.5% |
| O=c1oc2ccccc2cc1-c1ccccc1 | -31.9% |
| COc1ccc(C(=O)/C=C/c2ccc(OCc3ccccc3)cc2)cc1CSCC(=O)O | 0.4% |
| Cc1ccc(S(=O)(=O)c2c(C)cc(C)[nH]c2=O)cc1 | -7.8% |
| CCN(CC)C(=O)CSc1nnc([C@H](Cc2c[nH]c3ccccc23)NC(=O)OC(C)(C)C)o1 | -14.8% |
| Fc1ccc(NC(=S)Nc2cccnc2)cc1Cl | -27% |
| CC(C)(C)Nc1c([N+](=O)[O-])c(=O)sc2ccccc12 | -30.9% |
| O=C(CCl)N(c1ccccc1)C1CCS(=O)(=O)C1 (centres undefined) | 93.2% (active) |
| Cc1cc(N)c2ccccc2n1 | -45.9% |
| CC(C)(C)C(=O)NC1=NN(c2c(Cl)cc(Cl)cc2Cl)C(=O)C1 | -19.7% |
| CCn1ncc(Br)c1C(=O)Nc1sc2c(c1C(N)=O)CCC2 | 77.1% (active) |
| COc1ccccc1NC(=O)C(CCS(C)(=O)=O)N1C(=O)c2ccccc2C1=O (centres undefined) | -3.2% |
| COc1ccc(/C(O)=C/c2nc3ccccc3n(-c3ccccc3)c2=O)cc1 | -72.6% |
| CCc1ccc(C2CC(=O)Nc3c2c(=O)nc2c(C)cccn32)cc1 (centres undefined) | -32.6% |
| CCc1c(C)nc(SCC(=O)N2CCCCC2CC)[nH]c1=O (centres undefined) | -11.1% |

| SMILES | inhibition |
| --- | --- |
| Cc1ccc(C(=O)N2CCN3C(=O)c4ccccc4C23c2ccc(Cl)cc2)cc1 (centres undefined) | -52.7% |
| O=S(=O)(c1ccccc1)N1CCCc2ccccc21 | 8.6% |
| CC(CN1CCOCC1)OC(=O)c1ccccc1 (centres undefined) | -4.8% |
| NC(=O)COC(=O)C1CSC2(c3ccc(F)cc3)CCC(=O)N12 (centres undefined) | -7.5% |
| CCOc1ccc(CN2CCC(Cc3ccccc3)CC2)cc1 | -22.4% |
| CC(=O)N1[C@H](Cc2ccccc2)C=C[C@]1(C)C(=O)NCCc1c[nH]c2ccccc12 | -15.7% |
| COc1cc(NC(=S)NCc2cccnc2)c(OC)cc1Cl | -26.2% |
| Cc1nc2cc(-c3ccccc3)sc2c(=O)n1N | 95.4% (active) |
| O=C1OCCC1Sc1nnc(-c2ccc3c(c2)OCO3)o1 (centres undefined) | -4.4% |
| CN(C(=O)CN1CCN(c2ccccc2F)CC1)C1CCCc2ccccc21 (centres undefined) | -20.5% |
| O=C(O)/C=C/c1ccc([N+](=O)[O-])o1 | -17.7% |
| CCc1nc(NCc2ccc3c(c2)OCO3)c2oc3ccccc3c2n1 | 23.2% |
| COc1ccc(N2CCN(C(=O)C3CCN(S(=O)(=O)c4c(C)noc4/C=C/N(C)C)CC3)CC2)cc1 | -9.1% |
| O=C(CN1C(=O)c2ccccc2S1(=O)=O)c1ccccc1 | -2.1% |
| COc1ccc(CCNC(=O)c2ccc(-c3ccc([N+](=O)[O-])cc3)o2)cc1OC | 38.5% |
| CCOC(=O)CC1C(=O)NCCN1c1nc2c(C)cccn2c(=O)c1/C=C1\SC(=S)N(CC(C)C)C1=O (centres undefined) | 32% (active) |
| Cc1noc(-c2ccc(Cl)cc2)c1C(=O)O/N=C(\N)c1ccc(C(C)(C)C)cc1 | 84% (active) |
| O=C(CCC(=O)OCC(=O)c1ccc(-c2ccccc2)cc1)Nc1cccc(Cl)c1 | 7.8% |
| CCOC(=O)C1CCN(S(=O)(=O)c2c(Cl)ccc3nonc23)CC1 | 102% (active) |
| Cc1cccc(N2CCN(c3ccc4cc(S(=O)(=O)N5CCCCC5)ccc4n3)CC2)c1C | 25.6% |
| CCc1c(O)nc(SCC(=O)Nc2ccccc2C)n(-c2ccc(C)cc2)c1=O | -22.6% |
| O=C(Oc1cc(=O)oc2ccccc12)c1ccccc1 | -8.5% |
